According to PubChem BioAssay:
For part of these data: Potency and affinity values are given separately. The source made the active and inactive calls.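 The calls were made as follows, unless noted: active = calcium signal cut by more than 3 SD below the full-agonist control yet still positive, in both repeats and the earlier primary screen; inactive = the rest.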

Tests used:
[1] = system: TRPC4 beta (transient receptor potential cation channel C4), mouse; assay: TRPC4 cation channel opening, retest – cell-based, Fluo4 calcium, HEK293 TRPC4beta/mu-opioid, duplicates, 10 µM, confirmation (AID 2426;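 active = fluorescence ratio normalized to control raised more than 50% in primary screen plus both repeat runs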); conditions: Fluo4 calcium fluorescence, at 10 µM; active compounds read high
[2] = system: transient receptor potential cation channel C4 beta (TRPC4), mouse; assay: TRPC4 cation channel opening, second retest – cell-based, second round, Fluo4, HEK293 TRPC4beta/mu-opioid, 1 µM, confirmation (AID 2461;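 active = primary screen active and over 50% activation in each of two duplicate runs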); conditions: Fluo4 calcium fluorescence, at 1 µM; active compounds read high
[3] = system: TRPC4 (transient receptor potential cation channel C4 beta), mouse; assay: potentiation of DAMGO EC20 TRPC4 response – cell-based, second round, Fluo-4, HEK293 TRPC4beta/mu-opioid, 1 µM, confirmation (AID 2554;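 active = primary screen hit whose fluorescence ratio, in both repeats, exceeds the weak agonist control mean by 3 SD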); conditions: DAMGO EC20, Fluo-4 calcium flux, at 1 µM; active compounds read high
[4] = system: TRPC4 beta (transient receptor potential cation channel C4), mouse; assay: potentiation of DAMGO EC20 TRPC4 response – cell-based, Fluo-4, HEK293 TRPC4beta/mu-opioid, confirmation (AID 2555;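 active = primary screen hit whose calcium fluorescence ratio, in both repeats, exceeds the weak agonist control mean by 3 SD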); conditions: DAMGO EC20, Fluo-4 calcium flux, at 10 µM; active compounds read high
[5] = biological target: Short transient receptor potential channel 4 (Mus musculus) (UniProt Q9QUQ5); assay: blockers of DAMGO-evoked TRPC4 calcium flux – cell-based, Fluo4, HEK293 TRPC4beta/mu-opioid, confirmation (AID 2636); conditions: at 10 µM; active compounds read high
[6] = biological target: Short transient receptor potential channel 4 (Mus musculus) (UniProt Q9QUQ5); assay: blockers of DAMGO-evoked TRPC4 calcium flux – cell-based, second round, Fluo4, HEK293 TRPC4beta/mu-opioid, 1 µM, confirmation (AID 2637;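 active = calcium signal ratio cut to more than 3 SD under the fully stimulated control mean yet still positive, in both repeats and the primary screen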;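 as to inhibition: percent of integrated ratio relative to wells lacking test compound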); conditions: at 1 µM; active compounds read high
[7] = biological target: Short transient receptor potential channel 4 (Mus musculus) (UniProt Q9QUQ5); assay: calcium entry via TRPC4 opening agents – cell-based, HEK293 TRPC4/mu-opioid, Fluo-4 calcium, dose response (AID 434937;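 active = primary screen activator hit with a dose response curve and TRPC4 channel activation at any tested dose; inactive = no activation, no dose response, or not a primary hit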)
[8] = biological target: Short transient receptor potential channel 4 (Mus musculus) (UniProt Q9QUQ5); assay: potentiation of DAMGO-evoked TRPC4 calcium signal – cell-based, HEK293 TRPC4/mu-opioid, Fluo-4 calcium, EC20 DAMGO, dose response (AID 434941;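 active = earlier screen potentiator hit that boosts the TRPC4 ion channel at some dose, with a dose response; inactive = no potentiation, no dose response, or not a prior hit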;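 also: calcium entry triggered by an EC20 dose of DAMGO at the co-expressed mu-opioid receptor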)
[9] = biological target: Short transient receptor potential channel 4 (Mus musculus) (UniProt Q9QUQ5); assay: block of DAMGO-driven TRPC4 calcium entry – cell-based, HEK293 TRPC4/mu-opioid, Fluo-4 calcium, dose response (AID 434942;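 active = primary screen inhibitor hit that blocks the TRPC4 channel at some tested dose, yielding a dose curve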)
[10] = biological target: Short transient receptor potential channel 6 (Mus musculus) (UniProt Q61143); assay: TRPC6 blockade by TRPC4 inhibitor hits – cell-based, HEK293, membrane potential dye, duplicate, selectivity assay for TRPC4 inhibitor project, confirmation (AID 434948;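 active = active in primary screen and both duplicates, each dropping signal beyond three positive-control SD with fluorescence still positive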); conditions: HEK293 TRPC6, membrane potential dye fluorescence, at 10 µM, stimulated with maximal-effect acetylcholine; active compounds read high
[11] = biological target: Short transient receptor potential channel 6 (Mus musculus) (UniProt Q61143); assay: TRPC6 opening by TRPC4 activator hits – cell-based, HEK293, membrane potential dye, duplicate, selectivity assay for TRPC4 activator project, confirmation (AID 434950;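 active = membrane potential signal rise above negative control mean plus 3 SD in both duplicates, also active in the earlier TRPC4 screen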); conditions: HEK293 TRPC6, membrane potential fluorescence, at 10 µM; activation: active compounds read high; outcome: activation
[12] = biological target: Short transient receptor potential channel 6 (Mus musculus) (UniProt Q61143); assay: positive modulators of mouse TRPC6 channel – HEK293 cells, membrane potential dye, duplicate, selectivity assay for TRPC4 potentiator project, confirmation (AID 434952;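 active = compound raising the membrane signal above positive-control mean plus 3 SD in both repeats, and a primary screen hit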); conditions: HEK293 TRPC6, membrane potential dye fluorescence, at 10 µM, maximal acetylcholine added after compound; active compounds read high
[13] = biological target: Short transient receptor potential channel 4 (Mus musculus) (UniProt Q9QUQ5); assay: calcium flux activators in TRPC4/5HT1a cells, counter-screen for TRPC4 activator project, cell-based, second counter screen, HEK293 TRPC4/5HT1a, Fluo-4 (AID 434977;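 active = calcium signal rise above buffer-control mean plus 5 SD in both duplicates, and also a hit in the primary screen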); conditions: Fluo-4 calcium flux, at 10 µM; active compounds read high
[14] = serotonin-gated TRPC4 signal block – cell-based, second counter screen, HEK293 TRPC4/5HT1a, Fluo-4, counter-screen for TRPC4 inhibitor project, confirmation (AID 434978;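 active = primary screen active whose calcium signal fell more than 3 SD beyond the full-serotonin control mean in both duplicate plates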;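 as to outcome: serotonin given first at submaximal then at maximal dose after compound preincubation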); conditions: Fluo-4 calcium flux, at 10 µM, serotonin added to trigger calcium flux; active compounds read high
[15] = system: TRPC4 (mouse), co-expressed with 5HT1a in HEK293; assay: enhancement of serotonin-evoked TRPC4 response – cell-based, second counter screen, HEK293 TRPC4/5HT1a, Fluo-4, counter-screen for TRPC4 potentiator project, confirmation (AID 434979;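 active = signal rise over 3 SD above mean of control wells given weak agonist, in both repeats and first screen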); conditions: Fluo-4 calcium flux, at 10 µM, serotonin added at its EC20 dose; active compounds read high
[16] = nonspecific calcium rise without TRPC4 – cell-based, HEK293 mu-opioid receptor line, counter-screen for TRPC4 activator project, confirmation (AID 449723;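 active = hit in primary screen, with calcium signal over 5 SD above buffer well mean in both duplicates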;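 also: counter screen cells carry the mu-opioid receptor alone and lack TRPC4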); conditions: HEK293 mu-opioid cells, Fluo-4 calcium fluorescence, at 10 µM; active compounds read high
[17] = nonspecific potentiation of DAMGO calcium response – cell-based, HEK293 mu-opioid receptor line, counter-screen for TRPC4 allosteric potentiator project, confirmation (AID 449724;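 active = calcium signal rise more than 3 SD above the low-dose agonist control mean, in both duplicate plates and the primary screen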); conditions: HEK293 mu-opioid receptor cells, Fluo-4 calcium flux, at 10 µM, compound added before EC20 DAMGO stimulus; active compounds read high

Short transient receptor potential channel 4 (Mus musculus), sequence (Q9QUQ5 whole entry, looked up): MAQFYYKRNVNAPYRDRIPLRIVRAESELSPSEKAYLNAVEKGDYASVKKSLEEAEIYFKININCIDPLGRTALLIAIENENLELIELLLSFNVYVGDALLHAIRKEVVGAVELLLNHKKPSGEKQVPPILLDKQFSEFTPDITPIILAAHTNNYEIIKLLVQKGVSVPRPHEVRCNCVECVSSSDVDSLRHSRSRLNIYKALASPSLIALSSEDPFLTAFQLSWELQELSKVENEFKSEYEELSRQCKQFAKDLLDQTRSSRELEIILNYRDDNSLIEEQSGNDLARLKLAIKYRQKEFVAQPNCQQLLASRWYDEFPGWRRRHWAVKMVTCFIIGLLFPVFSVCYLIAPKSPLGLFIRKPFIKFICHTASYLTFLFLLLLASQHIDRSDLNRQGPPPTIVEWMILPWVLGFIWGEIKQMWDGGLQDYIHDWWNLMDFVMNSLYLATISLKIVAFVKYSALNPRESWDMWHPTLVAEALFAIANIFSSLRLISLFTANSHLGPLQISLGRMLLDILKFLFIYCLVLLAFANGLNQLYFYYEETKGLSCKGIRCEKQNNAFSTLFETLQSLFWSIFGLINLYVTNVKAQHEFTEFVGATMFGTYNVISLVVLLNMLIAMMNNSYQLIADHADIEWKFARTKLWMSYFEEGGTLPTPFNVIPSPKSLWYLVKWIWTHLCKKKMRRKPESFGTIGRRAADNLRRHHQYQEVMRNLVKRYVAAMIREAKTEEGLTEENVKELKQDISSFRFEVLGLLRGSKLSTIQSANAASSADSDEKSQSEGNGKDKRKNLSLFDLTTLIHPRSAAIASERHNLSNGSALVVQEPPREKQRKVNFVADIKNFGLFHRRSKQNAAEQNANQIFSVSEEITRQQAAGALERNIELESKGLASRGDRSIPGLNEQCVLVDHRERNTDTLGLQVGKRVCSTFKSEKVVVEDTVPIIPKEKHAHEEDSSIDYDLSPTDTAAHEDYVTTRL
Short transient receptor potential channel 6 (Mus musculus), sequence (Q61143 whole entry, looked up): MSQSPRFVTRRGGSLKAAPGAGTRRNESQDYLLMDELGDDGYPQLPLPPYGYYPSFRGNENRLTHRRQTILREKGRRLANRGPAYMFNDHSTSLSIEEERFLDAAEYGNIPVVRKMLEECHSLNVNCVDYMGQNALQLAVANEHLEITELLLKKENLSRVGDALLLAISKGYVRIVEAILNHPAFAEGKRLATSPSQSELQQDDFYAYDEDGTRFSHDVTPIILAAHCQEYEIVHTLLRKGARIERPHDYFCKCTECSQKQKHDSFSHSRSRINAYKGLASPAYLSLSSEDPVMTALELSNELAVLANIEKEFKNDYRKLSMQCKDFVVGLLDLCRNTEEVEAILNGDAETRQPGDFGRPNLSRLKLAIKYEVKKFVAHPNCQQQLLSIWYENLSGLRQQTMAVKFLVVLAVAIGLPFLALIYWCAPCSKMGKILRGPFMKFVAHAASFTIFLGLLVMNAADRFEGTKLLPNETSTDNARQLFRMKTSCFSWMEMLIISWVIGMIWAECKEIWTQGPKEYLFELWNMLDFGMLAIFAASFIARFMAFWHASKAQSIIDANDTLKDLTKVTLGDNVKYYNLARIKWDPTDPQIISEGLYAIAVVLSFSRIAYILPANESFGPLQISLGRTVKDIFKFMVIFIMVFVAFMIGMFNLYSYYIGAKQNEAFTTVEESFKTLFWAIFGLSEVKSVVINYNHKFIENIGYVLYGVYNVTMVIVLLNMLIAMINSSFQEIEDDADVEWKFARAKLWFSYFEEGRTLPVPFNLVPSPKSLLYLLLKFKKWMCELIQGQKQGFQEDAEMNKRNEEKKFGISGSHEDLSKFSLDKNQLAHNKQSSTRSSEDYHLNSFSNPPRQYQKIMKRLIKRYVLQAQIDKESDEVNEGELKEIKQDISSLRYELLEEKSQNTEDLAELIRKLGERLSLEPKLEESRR

CCOC(=O)c1c(-c2ccc(OC)cc2)oc2ccc(O)cc12
inactive: outcome [1] | outcome [2] | outcome [3] | outcome [4] | outcome [5] | outcome [6] | outcome [7] | outcome [8] | outcome [9] | outcome [10] | outcome [11] | outcome [12] | outcome [13] | outcome [14] | outcome [15] | outcome [16] | outcome [17]

O=[N+]([O-])c1c(Nc2cccc(O)c2)cc(Cl)c2nonc12
inactive: outcome [1] | outcome [2] | outcome [3] | outcome [4] | outcome [5] | outcome [6] | outcome [7] | outcome [8] | outcome [9] | outcome [10] | outcome [11] | outcome [12] | outcome [13] | outcome [14] | outcome [15] | outcome [16] | outcome [17]

CSc1ccccc1OC1CCN(Cc2ccccc2)CC1
inactive: outcome [1] | outcome [2] | outcome [3] | outcome [4] | outcome [5] | outcome [6] | outcome [7] | outcome [8] | outcome [9] | outcome [10] | outcome [11] | outcome [12] | outcome [13] | outcome [14] | outcome [15] | outcome [16] | outcome [17]

O=C1CCCC(=O)N1c1ccc(N2CCN(c3ccc([N+](=O)[O-])cc3)CC2)c([N+](=O)[O-])c1
active: potentiation [4] 11% | potentiation [15] 14.9%
inactive: outcome [1] | outcome [2] | outcome [3] | outcome [5] | outcome [6] | outcome [7] | outcome [8] | outcome [9] | outcome [10] | outcome [11] | outcome [12] | outcome [13] | outcome [14] | outcome [16] | outcome [17]

CCCCN(C)CCNC(=O)c1ccc(Cn2c(=S)[nH]c3ccc(Br)cc3c2=O)cc1
inactive: outcome [1] | outcome [2] | outcome [3] | outcome [5] | outcome [6] | outcome [7] | outcome [8] | outcome [9] | outcome [10] | outcome [11] | outcome [12] | outcome [13] | outcome [14] | outcome [16] | outcome [17]
active: potentiation [4] 16% | potentiation [15] 33.5%

COc1ccc(C2C(O)C(c3c[nH]c4ccccc34)=NN2C(=O)CCl)cc1 (stereo not given)
active: potentiation [4] 36% | potentiation [15] 28.9%
inactive: outcome [1] | outcome [2] | outcome [3] | outcome [5] | outcome [6] | outcome [7] | outcome [8] | outcome [9] | outcome [10] | outcome [11] | outcome [12] | outcome [13] | outcome [14] | outcome [16] | outcome [17]

O=C(O)c1ccc(N2CCN(C(c3ccccc3)c3ccccc3)CC2)c([N+](=O)[O-])c1
inactive: outcome [1] | outcome [2] | outcome [3] | outcome [4] | outcome [5] | outcome [6] | outcome [7] | outcome [8] | outcome [9] | outcome [10] | outcome [11] | outcome [12] | outcome [13] | outcome [14] | outcome [15] | outcome [16] | outcome [17]

CSc1nnc(Cc2sc(-c3ccccc3)nc2-c2ccccc2)o1
active: potentiation [15] 23.3%
inactive: outcome [1] | outcome [2] | outcome [3] | outcome [4] | outcome [5] | outcome [6] | outcome [7] | outcome [8] | outcome [9] | outcome [10] | outcome [11] | outcome [12] | outcome [13] | outcome [14] | outcome [16] | outcome [17]

CCCCN(C)CCNC(=O)c1c[nH]c2ccc(S(=O)(=O)N(CC)CC)cc2c1=O
inactive: outcome [1] | outcome [2] | outcome [3] | outcome [5] | outcome [6] | outcome [7] | outcome [8] | outcome [9] | outcome [10] | outcome [11] | outcome [12] | outcome [13] | outcome [14] | outcome [16] | outcome [17]
active: potentiation [4] 46% | potentiation [15] 26.4%

N=C(N)SCc1cn2ccccc2n1
inactive: outcome [1] | outcome [2] | outcome [3] | outcome [4] | outcome [5] | outcome [6] | outcome [7] | outcome [8] | outcome [9] | outcome [10] | outcome [11] | outcome [12] | outcome [13] | outcome [14] | outcome [16] | outcome [17]
active: potentiation [15] 8.53%

CCOCCCNCc1ccc(OCc2ccccc2Cl)cc1
inactive: outcome [1] | outcome [2] | outcome [3] | outcome [4] | outcome [5] | outcome [6] | outcome [7] | outcome [8] | outcome [9] | outcome [10] | outcome [11] | outcome [12] | outcome [13] | outcome [14] | outcome [15] | outcome [16] | outcome [17]

Cn1c(SCCOc2ccccc2F)nc2ccccc2c1=O
inactive: outcome [1] | outcome [2] | outcome [3] | outcome [5] | outcome [6] | outcome [7] | outcome [8] | outcome [9] | outcome [10] | outcome [11] | outcome [12] | outcome [13] | outcome [14] | outcome [15] | outcome [16] | outcome [17]
active: potentiation [4] 10%

Cc1ccc(CS(=O)(=O)CCC(=O)NCCC2=CCCCC2)cc1
active: potentiation [3] 14% | potentiation [15] 18.2%
inactive: outcome [1] | outcome [2] | outcome [4] | outcome [5] | outcome [6] | outcome [7] | outcome [8] | outcome [9] | outcome [10] | outcome [11] | outcome [12] | outcome [13] | outcome [14] | outcome [16] | outcome [17]

Cc1cc2oc(C(=O)N(Cc3cccs3)C3CCS(=O)(=O)C3)cc(=O)c2cc1Cl (stereo not given)
active: potentiation [4] 40% | potentiation [15] 66.3%
inactive: outcome [1] | outcome [2] | outcome [3] | outcome [5] | outcome [6] | outcome [7] | outcome [8] | outcome [9] | outcome [10] | outcome [11] | outcome [12] | outcome [13] | outcome [14] | outcome [16] | outcome [17]

COc1ccccc1N(C(=O)c1snc(C(N)=O)c1N)C(C(=O)NCc1ccccc1)c1ccc(O)cc1 (stereo not given)
inactive: outcome [1] | outcome [2] | outcome [3] | outcome [4] | outcome [7] | outcome [8] | outcome [9] | outcome [10] | outcome [11] | outcome [12] | outcome [13] | outcome [15] | outcome [16] | outcome [17]
active: inhibition [5] 91% | inhibition [6] 51% | inhibition [14] 26.4%
